Measured values published in PubChem BioAssay AID743363 (Broad Institute, 2014).
The source made the active and inactive calls. The rule behind the calls is not given here.

Test: BioD-coupled fluorescence displacement counter-assay – biochemical, dry powder samples, counter-screen, dose response (AID 743363)
Details: FL-DTB/streptavidin fluorescence displacement counter-screen; series mostly up to 10 µM

SMILES	outcome
CC(=O)c1ccc(N2CCN(C(=O)c3ccc4snnc4c3)CC2)cc1	inactive
CCC(=O)N1CC[C@@H]2[C@@H](CO)N(C)c3ccc(-c4ccc(F)cc4)cc3[C@@H]21	inactive
CC(=O)c1ccc(N2CCN(C(=O)Nc3ccc4c(c3)OCO4)CC2)cc1	inactive
CC(=O)c1ccc(N2CCN(C(=O)c3cc4c(cc3C)OCO4)CC2)cc1	inactive
CC(=O)c1ccc(N2CCN(C(=O)c3ccc4c(c3C)OCO4)CC2)cc1	inactive
COc1ccccc1NC(=O)N1CC[C@@H]2[C@@H](CO)N(C)c3ccc(-c4cccc(F)c4)cc3[C@@H]21	inactive
CN1c2ccc(-c3ccc(F)cc3)cc2[C@H]2[C@H](CCN2C(=O)Cc2cccnc2)[C@H]1CO	inactive
COc1ccc(NC(=O)N2CC[C@@H]3[C@@H](CO)N(C)c4ccc(-c5ccc(F)cc5)cc4[C@@H]32)cc1	inactive
CC(=O)c1ccc(N2CCN(C(=O)c3cc(Cl)c4c(c3)OCO4)CC2)cc1	inactive
COc1ccccc1C(=O)N1CCN(c2ccc(C(C)=O)cc2)CC1	inactive
CN(C)C(=O)c1ccc(N2CCN(C(=O)c3ccc4c(c3)OCO4)CC2)cc1	inactive
COc1ccc(NC(=O)N2CC[C@@H]3[C@@H](CO)N(C)c4ccc(-c5cccc(F)c5)cc4[C@@H]32)cc1	inactive
CC(=O)c1ccc(N2CCN(C(=O)c3ccc4c(c3)OCO4)CC2)cc1	inactive
CC(=O)c1ccc(NCCNC(=O)c2ccc3c(c2)OCO3)cc1	inactive
CN1c2ccc(-c3ccc(F)cc3)cc2[C@H]2[C@H](CCN2C(=O)Cc2ccccn2)[C@H]1CO	inactive
